# Measured values published in the supplement of paper PMC10849652.
# Of roughly 7,900 targets only a part is listed; those with a hit were picked by preference. About 0.6% of all pairs of compound and target were hits. Unmarked numbers belong to inactive results.
# Key:
# Assay in all cases: log2 fold change, soluble protein after heating vs DMSO (PISA); higher = thermal stabilisation; K562 cells, 10 uM, 30 min; active = over 0.2 and 3.5 SD of the protein, either way, in both replicates (recomputed)
# [1] = compound: C#Cc1cccc(Nc2ncnc3cc(OCCOC)c(OCCOC)cc23)c1 [erlotinib]
# Method in brief: (§1)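 K562 cells at 2×10^6 cells/mL were treated for 30 min with 10 μM compound, and aliquots were heated for 3 min over 48°C-58°C before pooling. Extraction used PBS with 0.5% NP-40 at 4°C, and soluble protein was the supernatant after 21,000xg for 90 min, measured by TMTpro 16plex LC-MS/MS with channel sums equalised. Thermal stability values, relative to control samples and from duplicates, are log2 fold changes.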
# [2] = compound: C/C(=N\NC(=O)C1=CC(=CC=C1)S(=O)(=O)N2CCOCC2)/C3=C(C=CC(=C3)Cl)O
# Method in brief: as §1
# [3] = compound: C1=CC(=C(C=C1Cl)C2=NC3=NC=CN=C3C(=N2)NC4=CC=NC=C4)F
# Method in brief: as §1
# [4] = compound: C1=CC(=CC=C1C2=NC3=C(N2)C=C(C=C3)C(=O)N)OC4=CC=C(C=C4)Cl
# Method in brief: as §1
# [5] = compound: C1=CC2=C(C=CC(=C2)/C=C\3/C(=O)NC(=NCC4=CC=CS4)S3)N=C1
# Method in brief: as §1
# [6] = compound: C1=CC2=NC=CN=C2C=C1/C=C/3\C(=O)NC(=O)S3
# Method in brief: as §1
# [7] = compound: C1=CC=C(C=C1)C2=NC(=C(N2)C3=CC=NC=C3)C4=CC(=C(C=C4)Cl)O
# Method in brief: as §1
# [8] = compound: C1=CC=C2C(=C1)C3=NNC4=CC=CC(=C43)C2=O
# Method in brief: as §1
# [9] = compound: C1CCN(C1)C(=O)NC2=CC=CC(=C2)NC3=NC=C(C(=N3)NCCC4=CN=CN4)Br
# Method in brief: as §1
# [10] = compound: C1CN(CCC1(CC2=CC=C(C=C2)Cl)N)C3=NC=NC4=C3C=CN4
# Method in brief: as §1
# [11] = compound: C1COCCN1CCN2C3=CC=CC=C3N=C2NC(=O)C4=CC(=CC=C4)[N+](=O)[O-] [IRAK-1-4 Inhibitor I]
# Method in brief: as §1
# [12] = compound: C=CC(=O)N1CCC[C@@H](n2nc(-c3ccc(Oc4ccccc4)cc3)c3c(N)ncnc32)C1 [ibrutinib]
# Method in brief: as §1
# [13] = compound: CC(=O)c1cnc2ccc(-c3cc(Cl)c(O)c(Cl)c3)nc2c1N[C@H]1CC[C@H](CN(C)C)CC1
# Method in brief: as §1
# [14] = compound: CC(C)(C)Cn1c(N)nc2ccc(-c3[nH]c(C(C)(C)C)nc3-c3ccc(F)cc3)nc21 [ralimetinib]
# Method in brief: as §1
# [15] = compound: CC(C)(O)CC(=O)NCCn1ccc2ncnc(Nc3ccc(Oc4cccc(C(F)(F)F)c4)c(Cl)c3)c21
# Method in brief: as §1
# [16] = compound: CC(C)C1=C2N=C(C=C(N2N=C1)NCC3=CC=CC=C3)NCCCCCCN
# Method in brief: as §1
# [17] = compound: CC(C)C[C@@H](C=O)NC(=O)[C@H](CC(C)C)NC(=O)[C@H](CC(C)C)NC(=O)OCc1ccccc1
# Method in brief: as §1
# [18] = compound: CC(C)N(C[C@H]1O[C@@H](n2cnc3c(N)ncnc32)[C@H](O)[C@@H]1O)[C@H]1C[C@@H](CCc2nc3cc(C(C)(C)C)ccc3[nH]2)C1 [pinometostat]
# Method in brief: as §1
# [19] = compound: CC1=C(C(CC(=O)N1)C2=CC=C(C=C2)C(F)(F)F)C(=O)NC3=C(C=C4C(=C3)C=NN4)F
# Method in brief: as §1
# [20] = compound: CC1=C(C2=C(C=C1)C(=O)C3=CC=CC=C3N2CCCN)C
# Method in brief: as §1
# Chain of UniProt Q16512 (Q16512 whole entry, looked up): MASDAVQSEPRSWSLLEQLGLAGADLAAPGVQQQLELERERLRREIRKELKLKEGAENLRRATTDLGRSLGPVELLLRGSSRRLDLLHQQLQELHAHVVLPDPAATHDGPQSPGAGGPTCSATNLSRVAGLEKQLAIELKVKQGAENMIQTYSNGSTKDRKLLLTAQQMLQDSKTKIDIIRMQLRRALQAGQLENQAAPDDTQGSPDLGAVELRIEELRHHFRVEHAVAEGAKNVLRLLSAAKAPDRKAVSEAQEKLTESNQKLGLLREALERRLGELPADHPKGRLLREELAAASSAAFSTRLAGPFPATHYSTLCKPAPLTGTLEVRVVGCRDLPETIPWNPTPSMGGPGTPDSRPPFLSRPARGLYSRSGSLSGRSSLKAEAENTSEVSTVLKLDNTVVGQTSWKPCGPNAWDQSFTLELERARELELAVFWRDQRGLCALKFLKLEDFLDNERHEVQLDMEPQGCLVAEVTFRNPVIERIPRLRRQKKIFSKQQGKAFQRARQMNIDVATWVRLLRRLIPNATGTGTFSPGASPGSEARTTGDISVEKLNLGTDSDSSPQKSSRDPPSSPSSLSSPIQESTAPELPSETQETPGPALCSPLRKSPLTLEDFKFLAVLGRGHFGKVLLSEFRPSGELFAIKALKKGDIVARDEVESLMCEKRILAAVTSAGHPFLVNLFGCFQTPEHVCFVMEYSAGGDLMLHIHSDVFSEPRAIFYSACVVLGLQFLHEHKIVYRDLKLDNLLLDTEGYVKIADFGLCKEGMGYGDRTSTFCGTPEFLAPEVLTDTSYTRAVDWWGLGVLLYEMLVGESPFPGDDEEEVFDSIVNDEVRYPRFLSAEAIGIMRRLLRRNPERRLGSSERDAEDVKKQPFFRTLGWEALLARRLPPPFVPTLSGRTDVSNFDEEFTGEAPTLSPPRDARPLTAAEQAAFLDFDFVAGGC
# Chain of UniProt P49642 (P49642 whole entry, looked up): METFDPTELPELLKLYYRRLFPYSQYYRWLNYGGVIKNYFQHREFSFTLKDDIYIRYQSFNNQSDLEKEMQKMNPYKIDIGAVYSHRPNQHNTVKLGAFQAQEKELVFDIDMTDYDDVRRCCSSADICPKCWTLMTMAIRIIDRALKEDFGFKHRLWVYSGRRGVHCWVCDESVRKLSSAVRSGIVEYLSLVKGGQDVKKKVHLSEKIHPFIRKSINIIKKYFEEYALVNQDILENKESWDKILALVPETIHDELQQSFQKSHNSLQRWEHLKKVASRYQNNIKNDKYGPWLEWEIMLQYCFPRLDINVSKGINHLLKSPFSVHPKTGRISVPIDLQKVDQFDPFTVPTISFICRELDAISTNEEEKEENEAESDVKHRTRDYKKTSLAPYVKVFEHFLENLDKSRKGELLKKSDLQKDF
# Chain of UniProt Q96AD5 (Q96AD5 whole entry, looked up): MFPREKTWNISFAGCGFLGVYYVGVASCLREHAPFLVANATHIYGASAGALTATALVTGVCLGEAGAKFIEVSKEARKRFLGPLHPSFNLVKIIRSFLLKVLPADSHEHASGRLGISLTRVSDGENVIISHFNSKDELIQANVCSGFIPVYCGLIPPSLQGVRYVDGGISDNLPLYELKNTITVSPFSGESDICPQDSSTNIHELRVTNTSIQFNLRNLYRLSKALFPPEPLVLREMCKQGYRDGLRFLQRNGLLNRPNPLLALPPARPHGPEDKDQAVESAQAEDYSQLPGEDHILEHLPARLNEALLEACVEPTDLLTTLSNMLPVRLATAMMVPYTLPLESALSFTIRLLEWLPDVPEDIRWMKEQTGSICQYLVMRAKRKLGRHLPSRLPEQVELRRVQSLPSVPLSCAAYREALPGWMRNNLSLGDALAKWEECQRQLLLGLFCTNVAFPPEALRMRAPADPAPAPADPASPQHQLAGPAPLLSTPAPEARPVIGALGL
# Chain of UniProt P0CAP2 (P0CAP2 whole entry, looked up): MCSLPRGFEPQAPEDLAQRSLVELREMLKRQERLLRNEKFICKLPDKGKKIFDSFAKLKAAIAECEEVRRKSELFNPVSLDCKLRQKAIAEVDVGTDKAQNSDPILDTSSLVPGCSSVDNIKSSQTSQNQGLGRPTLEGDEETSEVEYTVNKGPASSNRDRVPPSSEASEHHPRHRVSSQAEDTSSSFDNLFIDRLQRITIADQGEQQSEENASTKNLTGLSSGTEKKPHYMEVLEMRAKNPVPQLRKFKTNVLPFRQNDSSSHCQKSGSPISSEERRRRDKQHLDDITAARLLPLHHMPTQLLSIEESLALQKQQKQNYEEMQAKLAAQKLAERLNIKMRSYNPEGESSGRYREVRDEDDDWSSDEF
# Chain of UniProt Q15257 (Q15257 whole entry, looked up): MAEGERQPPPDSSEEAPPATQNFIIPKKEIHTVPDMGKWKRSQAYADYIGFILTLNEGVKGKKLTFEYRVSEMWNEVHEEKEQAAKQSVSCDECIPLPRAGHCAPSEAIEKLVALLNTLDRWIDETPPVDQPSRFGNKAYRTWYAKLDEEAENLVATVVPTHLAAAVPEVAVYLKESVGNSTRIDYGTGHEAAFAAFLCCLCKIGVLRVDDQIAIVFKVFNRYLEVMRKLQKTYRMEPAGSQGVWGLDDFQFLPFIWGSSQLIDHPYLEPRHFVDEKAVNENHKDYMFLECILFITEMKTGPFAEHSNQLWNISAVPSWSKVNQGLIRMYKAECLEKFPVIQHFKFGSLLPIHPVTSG
# Chain of UniProt P28072 (P28072 whole entry, looked up): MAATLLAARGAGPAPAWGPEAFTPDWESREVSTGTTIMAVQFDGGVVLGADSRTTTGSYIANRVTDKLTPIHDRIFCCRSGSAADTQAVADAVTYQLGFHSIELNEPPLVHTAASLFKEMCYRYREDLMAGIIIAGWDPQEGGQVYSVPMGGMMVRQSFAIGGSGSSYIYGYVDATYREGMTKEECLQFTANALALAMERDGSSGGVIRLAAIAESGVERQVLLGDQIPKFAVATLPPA
# Chain of UniProt Q13362 (Q13362 whole entry, looked up): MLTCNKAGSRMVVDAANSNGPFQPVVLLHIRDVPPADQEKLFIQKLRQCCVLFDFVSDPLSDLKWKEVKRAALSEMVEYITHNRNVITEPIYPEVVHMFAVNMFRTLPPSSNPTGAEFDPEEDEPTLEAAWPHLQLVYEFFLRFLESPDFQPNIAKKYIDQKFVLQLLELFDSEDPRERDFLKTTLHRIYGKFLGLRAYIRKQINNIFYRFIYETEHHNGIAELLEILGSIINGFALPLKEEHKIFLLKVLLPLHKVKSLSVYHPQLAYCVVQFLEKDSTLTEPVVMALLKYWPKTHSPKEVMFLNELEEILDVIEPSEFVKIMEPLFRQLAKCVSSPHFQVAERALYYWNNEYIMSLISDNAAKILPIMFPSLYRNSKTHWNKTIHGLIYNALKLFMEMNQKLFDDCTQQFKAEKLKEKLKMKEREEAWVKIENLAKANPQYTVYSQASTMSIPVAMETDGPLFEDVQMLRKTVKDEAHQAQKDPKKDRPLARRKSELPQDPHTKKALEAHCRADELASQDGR
# Chain of UniProt Q15185 (Q15185 whole entry, looked up): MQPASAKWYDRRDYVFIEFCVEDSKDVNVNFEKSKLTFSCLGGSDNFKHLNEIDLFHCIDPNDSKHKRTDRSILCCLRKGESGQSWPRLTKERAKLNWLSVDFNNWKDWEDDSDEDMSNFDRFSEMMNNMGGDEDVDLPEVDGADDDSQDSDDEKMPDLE
# Chain of UniProt P53350 (P53350 whole entry, looked up): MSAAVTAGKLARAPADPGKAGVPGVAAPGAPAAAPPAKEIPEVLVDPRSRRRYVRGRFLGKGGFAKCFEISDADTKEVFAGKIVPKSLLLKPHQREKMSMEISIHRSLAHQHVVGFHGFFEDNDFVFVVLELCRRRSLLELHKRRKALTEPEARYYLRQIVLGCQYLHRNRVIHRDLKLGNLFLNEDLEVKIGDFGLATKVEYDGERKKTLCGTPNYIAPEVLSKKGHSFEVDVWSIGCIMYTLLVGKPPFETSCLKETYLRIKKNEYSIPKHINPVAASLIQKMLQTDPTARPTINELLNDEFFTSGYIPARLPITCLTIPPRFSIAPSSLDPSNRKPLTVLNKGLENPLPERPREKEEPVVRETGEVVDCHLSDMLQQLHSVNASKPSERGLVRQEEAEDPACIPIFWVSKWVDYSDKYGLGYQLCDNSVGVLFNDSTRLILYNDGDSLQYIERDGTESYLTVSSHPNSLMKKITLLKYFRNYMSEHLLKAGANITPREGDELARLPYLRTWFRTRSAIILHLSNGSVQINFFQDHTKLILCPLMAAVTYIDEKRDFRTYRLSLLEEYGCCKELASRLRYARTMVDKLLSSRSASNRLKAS
# Chain of UniProt Q7RTV0 (Q7RTV0 whole entry, looked up): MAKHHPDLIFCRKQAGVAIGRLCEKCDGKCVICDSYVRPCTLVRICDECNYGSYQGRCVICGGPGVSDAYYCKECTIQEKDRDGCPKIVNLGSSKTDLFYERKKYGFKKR
# Chain of UniProt Q969N2 (Q969N2 whole entry, looked up): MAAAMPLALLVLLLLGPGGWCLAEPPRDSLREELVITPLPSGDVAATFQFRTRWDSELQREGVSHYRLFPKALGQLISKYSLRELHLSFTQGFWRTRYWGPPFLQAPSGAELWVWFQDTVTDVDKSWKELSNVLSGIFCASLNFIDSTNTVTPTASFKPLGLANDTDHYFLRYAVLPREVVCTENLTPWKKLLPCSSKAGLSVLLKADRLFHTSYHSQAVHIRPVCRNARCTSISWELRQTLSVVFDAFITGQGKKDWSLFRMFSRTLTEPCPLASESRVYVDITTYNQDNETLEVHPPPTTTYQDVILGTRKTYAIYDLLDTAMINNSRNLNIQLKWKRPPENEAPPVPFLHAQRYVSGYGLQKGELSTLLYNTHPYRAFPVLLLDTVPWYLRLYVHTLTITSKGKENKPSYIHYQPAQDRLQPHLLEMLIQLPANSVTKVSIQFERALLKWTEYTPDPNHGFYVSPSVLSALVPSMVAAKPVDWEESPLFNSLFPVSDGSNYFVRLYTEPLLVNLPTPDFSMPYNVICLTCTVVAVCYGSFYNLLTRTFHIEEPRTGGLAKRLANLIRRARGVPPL
Target,log2 fold change [1],log2 fold change [2],log2 fold change [3],log2 fold change [4],log2 fold change [5],log2 fold change [6],log2 fold change [7],log2 fold change [8],log2 fold change [9],log2 fold change [10],log2 fold change [11],log2 fold change [12],log2 fold change [13],log2 fold change [14],log2 fold change [15],log2 fold change [16],log2 fold change [17],log2 fold change [18],log2 fold change [19],log2 fold change [20]
PHAX (UniProt Q9H814),-0.004,0.042,0.045,0.009,0.023,0.054,-0.047,-0.101,-0.013,0.059,0.015,0.027,-0.041,0.002,0.024,-0.16,0.019,0.016,0.071,-0.253 (active)
PLK1 (UniProt P53350),-0.027,0.035,0.006,0.079,-0.041,-0.017,-0.018,0.058,-0.003,-0.039,-0.035,0.022,-1.17 (active),0.006,-0.011,0.186,0.015,0.019,0.005,0.144
PNPLA2 (UniProt Q96AD5),0.017,0.052,0.007,-0.021,0.045,0.063,-0.015,-0.027,0.101,-0.034,-0.006,0.166,-0.116,-0.009,0.044,-0.184,0.121,-0.018,-0.083,-0.004
PRKAB1 (UniProt Q9Y478),0.043,0.15,0.052,-0.011,-0.06,0.024,0.019,0.026,-0.076,0.068,0.015,-0.02,-0.184,0.022,-0.069,-0.006,-0.041,-0.048,0.036,0.015
PIGT (UniProt Q969N2),-0.045,0.037,0.002,0.034,0.009,-0.001,0.011,0.018,-0.006,-0.003,-0.016,0.01,-0.009,0.022,-0.067,-0.089,0.002,0.045,0.018,0.01
POLR2M (UniProt P0CAP2),-0.042,-0.033,-0.054,0.004,0.05,0.055,0.041,-0.009,0.017,-0.024,-0.022,-0.017,0.067,0.016,0.001,0.059,0.058,-0.02,0.067,0
PSMB6 (UniProt P28072),-0.067,-0.079,-0.024,-0.001,-0.068,-0.006,-0.046,-0.012,0.011,0.042,-0.007,-0.025,0.049,-0.045,0.045,0.129,0.4 (active),-0.053,0.046,0
PTGES3 (UniProt Q15185),0.005,0.095,0.079,-0.05,0.019,0.007,0.043,-0.014,-0.014,-0.049,0.04,0,-0.01,0.017,-0.103,-0.247,-0.079,-0.081,0.008,-0.202
PRIM1 (UniProt P49642),0.005,0.011,-0.044,0.049,-0.005,0.027,-0.09,0.061,-0.033,-0.074,-0.066,-0.035,0.007,0.048,-0.079,-0.319 (active),0.046,0.114,0.026,-0.006
PTPN23 (UniProt Q9H3S7),0.092,0.158,-0.007,-0.048,0.041,0.018,0,0.006,-0.048,-0.029,-0.008,-0.052,-0.044,0.013,-0.061,-0.095,0.038,-0.009,-0.036,0.046
PKN1 isoform 2 (UniProt Q16512),0.018,0.088,0.064,0.055,0.059,0,0.011,0,-0.061,-0.326 (active),-0.014,-0.018,-1.2 (active),0.006,-0.09,-0.038,0.002,0.057,-0.002,0.047
PRKAG1 isoform 3 (UniProt P54619),0.025,0.038,-0.016,-0.012,0.083,0.032,0.037,-0.015,-0.007,0.045,0.042,-0.019,-0.266 (active),0.001,-0.011,-0.067,-0.025,0.015,0.079,0.013
PHF5A (UniProt Q7RTV0),0.008,-0.005,0.03,-0.034,-0.049,0.017,-0.03,-0.05,-0.02,0.022,0.02,0.001,0.008,0,0.088,0.242 (active),-0.073,-0.073,0.011,0.109
PTPA (UniProt Q15257),0.022,0.034,0.069,0.127,-0.01,0.01,0.022,0.029,-0.037,-0.013,0.016,-0.027,-0.003,-0.02,-0.022,-0.01,-0.028,-0.044,0.016,-0.011
PPP2R5C isoform 5 (UniProt Q13362),0.028,0.021,0.015,-0.014,0.009,-0.036,0.004,0.047,-0.018,-0.002,-0.023,0.041,-0.059,-0.044,-0.072,-0.061,0.031,0.011,0.005,-0.018
PMPCA (UniProt Q10713),-0.014,0.005,0.064,0.016,0.03,-0.014,0.07,0.065,-0.026,0.011,0.016,-0.008,-0.029,0.057,-0.155,0.097,-0.003,-0.015,-0.034,0.055
